Assay outcomes (PubChem)
Compounds with a hit are over-represented: about 0.45% of the library has one in this group of screens.
CBFb-RUNX1 inh – qHTS Assay for Compounds Blocking the Interaction Between CBF-beta and RUNX1 for the Treatment of Acute Myeloid Leukemia; Potency, µM (highest dose often 59.8 µM), most hits filed as inhibitors; AID 1477, 2009; AlphaScreen CBFb-His/RUNX1-biotin binding, biochemical; Runt-related transcription factor 1 (Homo sapiens) + Core-binding factor subunit beta …; 230,000 tested, under 10 active
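Interaction loss through any mechanism counts as activity. Pre-formed complex of His-CBF-beta and biotin-RUNX1 (30 nM apiece) is incubated with compound 15 min, then with 50 ng nickel and 50 ng streptavidin beads for 90 min before AlphaScreen detection.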
GoLoco inh red – qHTS Assay for Inhibitors of RGS12 GoLoco Motif Activity (Red Fluorophore). Guanine nucleotide-binding protein G(i) subunit alpha-1 (Homo sapiens), P63096. Gai1:RGS12 GoLoco peptide FP, rhodamine, 10 min. Potency, µM (top dose mostly 61.6 µM), most hits filed as inhibitors. 0.44% of 230,000 active. AID 880, 2007; active means well fitted inhibition curve with a large enough effect, not every such curve was filed as active; inactive means no such curve, though single readings can be large or run the other way; further: nearly all actives have a fitted effect of over 30% in size
Target sequence (P63096 whole entry, looked up): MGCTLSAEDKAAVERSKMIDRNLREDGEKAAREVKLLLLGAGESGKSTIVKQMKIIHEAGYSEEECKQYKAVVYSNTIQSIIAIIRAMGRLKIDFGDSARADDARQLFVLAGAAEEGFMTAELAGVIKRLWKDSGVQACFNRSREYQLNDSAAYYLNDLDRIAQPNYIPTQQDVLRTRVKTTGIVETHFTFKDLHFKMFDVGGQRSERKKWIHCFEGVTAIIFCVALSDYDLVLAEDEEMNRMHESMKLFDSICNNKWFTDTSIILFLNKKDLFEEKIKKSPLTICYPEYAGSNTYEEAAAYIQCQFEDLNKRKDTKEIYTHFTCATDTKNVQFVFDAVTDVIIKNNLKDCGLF
TRb SRC2 PPI – qHTS for Inhibitors of the Interaction of Thyroid Hormone Receptor and Steroid Receptor Coregulator 2; Thyroid hormone receptor beta (Homo sapiens), P10828; TRbeta-SRC2 peptide binding, fluorescence polarization; receptor liganded with 1 µM T3; 0.065% of 280,000 active; AID 1469, 2008; Potency, µM (highest dose often 106 µM), most hits filed as inhibitors; further: nearly all actives have a fitted effect of over 50% in size
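Quantitative HTS by FP: 0.6 uM TRb LBD, 20 nM labeled SRC2 20-mer, 1 uM T3, 5% DMSO; 5 hr ambient incubation; % activity per concentration and potencies from concentration series.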
ERG-DNA inh – qHTS for Small Molecule Inhibitors of the ERG Ets/DNA interaction; Potency, µM (top dose mostly 76.9 µM), most hits filed as inhibitors; fluorescence polarization, His-ERG Ets domain / labelled DNA; Transcriptional regulator ERG (Homo sapiens), P11308; 0.028% of 370,000 active; active means well fitted inhibition curve with a large enough effect in the polarisation, with a control signal flat; inconclusive means small, poorly fitted or top-dose-only effect, or effect the other way, or a change in a side signal; inactive means no such curve, though single readings can be large or run the other way; the % refers to the polarisation;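 further: polarization taken with two DNA probes labelled with fluorescein and Texas red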
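His-tagged ERG Ets domain (1 uM in the protein solution; 300mM KCl, 50mM Tris-HCl, 1mM EDTA, 1mM DTT, pH 7.5) received compound, then a probe mix of 5 nM fluorescein-DNA and 100nM Texas-615-DNA. Fluorescence polarization was read for both dyes.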
a7 integrin act – qHTS for Activators of Integrin-Mediated Alleviation for Muscular Dystrophy. alpha7betagal myoblasts, beta-gal FDG fluorescence, 48 h. Potency, µM (doses to about 38.3 µM), most hits filed as activators. 0.064% of 350,000 active. AID 624291, 2012; further: nearly all actives have a fitted effect of over 60% in size
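alpha7betagal+/- myoblasts (passage 13, 250/well) treated 48 h at 37C with compounds at 1:260 dilution of DMSO stock. Lysed, then beta-galactosidase activity read as FDG fluorescence (ex 480/em 540) after 30 min, with pre-read for autofluorescence.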
TR SRC2 fluor cs – Total Fluorescence Counterscreen for Inhibitors of the Interaction of Thyroid Hormone Receptor and Steroid Receptor Coregulator 2; TRb/SRC2 Texas Red total fluorescence interference; Potency, µM (top dose mostly 106 µM); 0.29% of 280,000 active; active means well fitted curve in either direction with a large enough effect; inconclusive means small, poorly fitted or top-dose-only effect
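Flags fluorescent or light-absorbing compounds by total fluorescence, S + 2P, at 555 nm excitation and 632 nm emission. Mixture: 20 nM Texas Red SRC2 peptide, 0.6 uM human TRb LBD, 1 uM T3, 5% DMSO; compound exposure 5 h at ambient temperature.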
Of the large screens only hits and unclear results are named; the others gave an inactive call; [ ] = dose if it differs, or a comment. Unless noted, the call rests on the fitted dose curve; in most records, active means well fitted curve in the direction sought with a large enough effect; inconclusive means small, poorly fitted or top-dose-only effect, or another doubt; inactive means no such curve, though single readings can be large; an effect the other way counts as inactive or inconclusive.

c1ccc(-n2nnnc2CN2CCOCC2)cc1	TR SRC2 fluor cs 1585µM[quencher]
COc1cc(C2c3c(oc4ccccc4c3=O)C(=O)N2c2ccccn2)cc(OC)c1OC (configuration not stated)	TR SRC2 fluor cs 0.04µM[quencher] (no result: CBFb-RUNX1 inh, GoLoco inh red, a7 integrin act)
CCCN(C(=O)Cn1cnc2onc(-c3ccc(F)cc3)c2c1=O)c1cccc(Cl)c1	TR SRC2 fluor cs 178µM[quencher] (no result: CBFb-RUNX1 inh, GoLoco inh red, a7 integrin act)
C/C(CC(=O)Nc1c(Cl)cccc1C(F)(F)F)=N\NC(=O)c1cnccn1	none (no result: CBFb-RUNX1 inh, GoLoco inh red, TRb SRC2 PPI, TR SRC2 fluor cs)
S=C(S)NCCNC(=S)S	TR SRC2 fluor cs inconclusive (no result: CBFb-RUNX1 inh, GoLoco inh red, ERG-DNA inh, a7 integrin act)
CCOC(=O)Cn1c2[n+](c3ccccc31)CC(O)CS2 (configuration not stated)	GoLoco inh red 16µM (no result: ERG-DNA inh)
C/C(CC(=O)Nc1ccc(Cl)c(C(F)(F)F)c1)=N\NC(=O)c1cnccn1	a7 integrin act 4.5µM (no result: CBFb-RUNX1 inh, GoLoco inh red, TRb SRC2 PPI, TR SRC2 fluor cs)
C[n+]1cnc(-c2ccccc2)cc1-c1ccccc1	GoLoco inh red 14µM
CSCC[C@H](N)C(=O)N[C@@H](C)C(=O)NCC(=O)N[C@@H](CCCN=C(N)N)C(=O)N[C@@H](CO)C(=O)NCC(=O)N[C@@H](CC(=O)O)C(=O)N[C@@H](CO)C(=O)N[C@@H](CC(=O)O)C(=O)N[C@@H](CCC(=O)O)C(=O)N[C@@H](CC(=O)O)C(=O)N[C@@H](CC(C)C)C(=O)N[C@@H](CC(C)C)C(=O)N[C@@H](CCCCN)C(=O)N[C@@H](C)C(=O)N[C@H](C(=O)O)C(C)C	none (no result: GoLoco inh red, ERG-DNA inh, a7 integrin act)
CCCCCCCCCCCC(=O)OC	none (no result: CBFb-RUNX1 inh, GoLoco inh red, ERG-DNA inh, a7 integrin act)
Cc1ccc(N(C)C(=O)C2CCCN(c3ncnc4c3nc3n4CCCCC3)C2)cc1C (configuration not stated)	TR SRC2 fluor cs 20µM[quencher] (no result: CBFb-RUNX1 inh, GoLoco inh red, a7 integrin act)
O=C(O)C(Oc1ccc(Cl)cc1)Oc1ccc(Cl)cc1	none (no result: CBFb-RUNX1 inh, GoLoco inh red, ERG-DNA inh, a7 integrin act)
CC(C)N(Cc1ccccc1)C(=O)c1nc(-c2ccc(Cl)cc2)n2c1CCCCC2	TR SRC2 fluor cs 14µM[quencher] (no result: CBFb-RUNX1 inh, GoLoco inh red, a7 integrin act)
COc1cc(OC)c(NC(=O)C2CCCN(c3ncnc4c3nc3n4CCCCC3)C2)cc1Cl (configuration not stated)	TR SRC2 fluor cs 18µM[quencher] (no result: CBFb-RUNX1 inh, GoLoco inh red, a7 integrin act)
Nc1ncc(S(=O)(=O)N2CCN(c3ccccc3)CC2)cn1	TR SRC2 fluor cs 0.0056µM[quencher] (no result: CBFb-RUNX1 inh, GoLoco inh red, a7 integrin act)
CCN(C(=O)Cn1cnc2onc(-c3ccc(F)cc3)c2c1=O)c1ccc(OC)cc1	none (no result: CBFb-RUNX1 inh, GoLoco inh red, a7 integrin act)
CN(C)c1ccc(/C=C/c2cc[n+]([O-])cc2)cc1	none (no result: ERG-DNA inh, a7 integrin act)
CN(C)c1ccc(/C=C/c2cc[n+](C)cc2)cc1	TRb SRC2 PPI inconclusive, TR SRC2 fluor cs 45µM[fluorescent] (no result: ERG-DNA inh)
COC(=O)Cn1c2[n+](c3ccccc31)CC(O)CS2 (configuration not stated)	none
C[n+]1ccccc1/C=N/O	none (no result: a7 integrin act)
O=C1OC2(c3cc(Br)c(O)c(Br)c3Oc3c2cc(Br)c(O)c3Br)c2c(Cl)c(Cl)c(Cl)c(Cl)c21	GoLoco inh red 0.79µM, TRb SRC2 PPI 2.5µM, TR SRC2 fluor cs inconclusive (no result: CBFb-RUNX1 inh, ERG-DNA inh, a7 integrin act)
CCCCN(CCO)CCCC	GoLoco inh red 16µM (no result: a7 integrin act)
O=C(Nc1cccc(Cl)c1)c1cc(-c2ccc3c(c2)OCCO3)on1	TR SRC2 fluor cs 10µM[quencher] (no result: CBFb-RUNX1 inh, GoLoco inh red, a7 integrin act)
COC(=O)CCSCCC(=O)OC	none (no result: CBFb-RUNX1 inh, GoLoco inh red, ERG-DNA inh, a7 integrin act)
CC1(C)CC(=O)C=C(Nc2ccc(C(=O)O)c(O)c2)C1	a7 integrin act 10µM (no result: CBFb-RUNX1 inh, GoLoco inh red, TRb SRC2 PPI, TR SRC2 fluor cs)
COc1ccc(/C=C2\CCn3c2nc2cc(C(=O)O)ccc2c3=O)cc1O	TRb SRC2 PPI inconclusive, TR SRC2 fluor cs 0.32µM[quencher]
Nc1ccc(-n2nnnc2CN2CCOCC2)cc1	none
O=C1OC(c2ccc(O)c(-c3ccccc3)c2)(c2ccc(O)c(-c3ccccc3)c2)c2c(Cl)c(Cl)c(Cl)c(Cl)c21	none (no result: CBFb-RUNX1 inh, TRb SRC2 PPI, ERG-DNA inh, a7 integrin act, TR SRC2 fluor cs)
O=C(NCc1ccccc1)c1nc(-c2ccc(Cl)cc2)n2c1CCCCC2	TR SRC2 fluor cs 20µM[quencher] (no result: CBFb-RUNX1 inh, GoLoco inh red, a7 integrin act)
COc1ccccc1NC(=O)C1CCCN(c2ncnc3c2nc2n3CCCCC2)C1 (configuration not stated)	none (no result: CBFb-RUNX1 inh, GoLoco inh red, TRb SRC2 PPI, TR SRC2 fluor cs)
